# Compounds without any hit were thinned out: in the full panel of roughly 83,000, 20% have a hit.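 Plates (96-well) were seeded with cells, treated with compound at one concentration, and incubated for 48 hours before percent growth was determined.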 Unmarked numbers belong to inactive results. Active and inactive are the calls of the source.
# Tested on: SK-MEL-28 melanoma
# Assay: NCI-60 one-dose screen, 48 h (100 = growth as untreated, 0 = no growth, -100 = all killed)
# Conditions: 10 µM unless noted
# Protocol: Growth inhibition of the SK-MEL-28 human tumor cell line is measured as a screen for anti-cancer activity. Cells are grown in 96 well plates and exposed to the test compound for 48 hours. Compounds are tested at a single concentration, which is 10^-5 M for most compounds. The reported endpoint is percent growth (GI% or GIPRCNT), where numbers from 0 - 100% represent growth inhibition, and numbers from -100% - 0 represent cell death. For example, a value of 40 represents 60% growth inhibition. A value of 0 means no net growth occurred over the course of the experiment. A value of -40 indicates 40% of cells at the beginning of the experiment died by the end of the experiment. A value of -100 means all cells are dead at the end of the experiment.
# NCI-60 Human Tumor Cell Lines Screen was performed using the standard one-dose NCI protocol, which is described in more detail at https://dtp.cancer.gov/discovery_development/nci-60/default.htm.
# Compounds with GIPRCNT values below 10 were considered active. Activity score was based on GIPRCNT using the following formula: […]
# Score is 0 for GIPRCNT values of 100 or above, 50 for GIPRCNT values of 0, and 100 for GIPRCNT values of -100.
row,Structure (SMILES),growth
1,Cc1cc(C(=C2C=CC(=Nc3ccccc3)C=C2)c2ccc(Nc3ccccc3)cc2)ccc1N,-82.3% (active)
2,C(=N\Nc1ccc2ccccc2n1)/c1ccccn1,32.9%
3,Oc1cc(Cl)ccc1Cc1ccc(Cl)cc1O,89.3%
4,CCCCCCCCCCCCCCCCCC1=NCCCN1CCO,108%
5,Cc1ccc(Nc2ccc(O)c3c2C(=O)c2c(O)ccc(Nc4ccc(C)cc4)c2C3=O)cc1,112%
6,O=C(Cc1nc2cc(Cl)c(Cl)cc2nc1CC(=O)c1ccccc1)c1ccccc1,91.1%
7,CC1=CC(=O)C=CC1(C)C(Cl)(Cl)Cl (stereo not given),102%
8,CN1CSC(=S)N(Cc2ccccc2)C1,120%
9,Cn1c(-c2ccccc2)c(/C=C/C2=[N+](C)c3ccccc3C2(C)C)c2ccccc21,22.5%
10,COc1cc(/C=C2\SC(=S)N(/C=C/c3nc4ccccc4[nH]c3=O)C2=O)cc(OC)c1OC,90.5%
11,CCN1CCCC(Nc2cc(C)nc(/N=C(/N)Nc3ccc(Cl)c(Cl)c3)n2)C1 (stereo not given),-87.8% (active)
12,O=C(c1ccccc1)c1cc2ccccc2oc1=O,119%
13,Cc1cc(C(N)=O)cc(C)c1C(=O)OCCCl,110%
14,Cc1nnc(N/N=C/c2ccc([N+](=O)[O-])o2)[nH]c1=O,25.4%
15,COc1cc(/C=C/c2ccnc3ccccc23)cc(OC)c1OC,34%
16,CCOc1ccc(C(C[N+](=O)[O-])Sc2ccccc2N)cc1 (stereo not given),-36.4% (active)
17,CCCCCCC1N=C(N)N=C(N)N1c1cccc(Cl)c1 (stereo not given),40%
18,C/C(=N\NC(=S)N1CC2CCC(CC2)C1)c1ccccn1,37.9%
19,CCCCCC/C=C1\CCC(CN2CCCC2)C1=O (stereo not given),114%
20,CN(C)c1ccc2cc3c(cc2c1)Oc1ccccc1N3.[Cl][Zn][Cl],111%

row,Structure (SMILES),growth
1,CN(C)c1ccc(/C=C/c2sc3ccc4ccccc4c3[n+]2C)cc1,-56.6% (active)
2,NCCCN(CCCN)CCCNCc1c2ccccc2c(CNCCCN(CCCN)CCCN)c2ccccc12,106%
3,O=C1C=CC(=O)N1c1ccc(O)cc1,107%
4,COc1ccc2nc3cc(Cl)ccc3c(NCCCCCN3CCCCC3)c2c1,-79.9% (active)
5,CCc1cccc(CC)c1N1C(=O)C=CC1=O,119%
6,CCCCC(C=O)(C=C=C(C)C)CC (stereo not given),101%
7,CC(=O)c1c(O)c(C)c(O)c2c1OC1=CC(=O)C(C(C)=O)C(=O)C12C (stereo not given),84.4%
8,O=C(O)c1cccc2cccc(-c3c4ccc(=O)c(O)c-4oc4c(O)c(O)ccc34)c12,97.6%
9,O=C(c1ccccc1)C(O)C(Br)(CBr)c1ccccc1 (stereo not given),101%
10,Nc1nc2ncc(CNc3ccc(C(=O)NC(CCC(=O)NC(CCC(=O)NC(CCC(=O)NC(CCC(=O)NC(CCC(=O)O)C(=O)O)C(=O)O)C(=O)O)C(=O)O)C(=O)O)cc3)nc2c(=O)[nH]1 (stereo not given),110%
11,O=C(c1ccccc1)C(Br)C(Br)c1ccccc1 (stereo not given),111%
12,O=[N+]([O-])c1ccc(C2N(Cc3ccc(Cl)cc3)CCN2Cc2ccc(Cl)cc2)cc1,96.3%
13,COc1ccc(/C=C2/C(=O)ON=C2C)cc1,106%
14,NC(=S)N/N=C\c1nccc2c(N)cccc12,44.6%
15,C1=C(c2ccccc2)c2ccccc2C1,116%
16,c1ccc(C2NCCNC2c2ccccc2)cc1 (stereo not given),111%
17,O=C1CSC(=S)N1Cc1cccnc1,92.1%
18,CC(=O)OC1CC2CCC1(C)C2(C)C (stereo not given),105%
19,CCCCCCCCCCCC(=O)OC(C)C(=O)NCCCC (stereo not given),121%
20,NC(CS/C(Cl)=C/Cl)C(=O)O (stereo not given),73%
